Assay results as given in the supplement of paper PMC7595190.

Test system: MV4-11
Test: CellTox Green cytotoxicity fluorescence relative to DMSO vehicle (fold of vehicle RFU); higher = more cell death (loss of membrane integrity), active = 2 or more
Procedure: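 Paediatric AML cell lines (MV4-11, CMK, Kasumi-1; 4x10^4 cells/well, 96-well) treated with single compounds from the Selleckchem apoptosis library at 0.01, 0.1 and 1 µM. Cytotoxicity was read with CellTox Green (RFU, Ex 485/Em 520) at 24, 48 and 72 h and normalised to the 0.1% DMSO vehicle. Normalised RFU >= 2 was taken as a successful, cell-killing treatment.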

Measured: CellTox Green cytotoxicity fluorescence

CCCCCCCCCCCC1=C(O)C(=O)C=C(O)C1=O [Embelin]
inactive: 0.01 µM, 24 h 1.01 | 0.01 µM, 48 h 1 | 0.01 µM, 72 h 1 | 0.1 µM, 24 h 1 | 0.1 µM, 48 h 0.999 | 0.1 µM, 72 h 1 | 1 µM, 24 h 1.02 | 1 µM, 48 h 1 | 1 µM, 72 h 1.01

Cc1nc(Nc2ncc(C(=O)Nc3c(C)cccc3Cl)s2)cc(N2CCN(CCO)CC2)n1 [Dasatinib Monohydrate]
inactive: 0.01 µM, 24 h 1 | 0.01 µM, 48 h 0.989 | 0.01 µM, 72 h 0.978 | 0.1 µM, 24 h 0.993 | 0.1 µM, 48 h 0.983 | 0.1 µM, 72 h 0.97 | 1 µM, 24 h 1.02 | 1 µM, 48 h 1.01 | 1 µM, 72 h 1.01

CC(=O)N1c2ccc(-c3ccc(C(=O)O)cc3)cc2[C@H](Nc2ccc(Cl)cc2)C[C@@H]1C
active: 0.1 µM, 72 h 2.03 | 1 µM, 72 h 2.28
inactive: 0.01 µM, 24 h 0.931 | 0.01 µM, 48 h 0.997 | 0.01 µM, 72 h 1.17 | 0.1 µM, 24 h 0.975 | 0.1 µM, 48 h 1.43 | 1 µM, 24 h 1.09 | 1 µM, 48 h 1.87

CNC(=O)c1ccc(Nc2ncc(C(F)(F)F)c(NCc3nccnc3N(C)S(C)(=O)=O)n2)cc1 [Defactinib]
inactive: 0.01 µM, 24 h 0.944 | 0.01 µM, 48 h 0.943 | 0.01 µM, 72 h 0.952 | 0.1 µM, 24 h 0.955 | 0.1 µM, 48 h 0.991 | 0.1 µM, 72 h 1.01 | 1 µM, 24 h 1 | 1 µM, 48 h 1.12 | 1 µM, 72 h 1.29
